# Experimental data taken from PubChem BioAssay AID686978 (National Center for Advancing Translational Sciences (NCATS), 2013).
# The whole screen tested about 420,000 compounds, of which about 64,000 (15%) were called active. Roughly 27% stayed inconclusive and do not appear here. The list is a sample of the results. A number with no mark means an inactive call. Calls come from the whole dose curve; as a rule, active = well fitted inhibition curve with a large enough effect; inconclusive = small, poorly fitted or top-dose-only effect; inactive = flat fitted curve, though single readings scatter.
# Test: qHTS for Inhibitors of human tyrosyl-DNA phosphodiesterase 1 (TDP1): qHTS in cells in absence of CPT; note: nearly all actives have a fitted effect of over 55% in size
# Conditions: DT40 Tdp1-/- hTDP1 cells, no CPT, ATP luminescence, 48 h; activity change, negative = growth inhibition: at 46.2 µM (top of the series)
# Summary of the method: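 Cells were dispensed at 400 per well, compounds added by pin tool, plates incubated ≥48 hr at 37 °C, then CellTiter-Glo added for 30 min at room temperature before luminescence reading. Line: DT40 Tdp1-/- complemented with hTDP1; camptothecin omitted.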
# % is set by controls: 0 for no effect and ±100 for the full control effect; potency is the fitted concentration of half-maximal effect.
SMILES,"activity change, negative = growth inhibition",Potency
CC(C)OCCCNC(=O)CN1C(=O)/C(=C/c2ccccc2F)Oc2ccccc21,,10.3 µM (active)
Cc1ccc(C)c(NS(=O)(=O)c2c(C)[nH]c(C)c2C(=O)N2CCCCC2)c1,-1.44%,
COc1ccc(C(CNCC(=O)Nc2ccccc2F)N(C)C)cc1 (stereo not given),6.62%,
C=CCn1c(SCC(=O)CC(=O)OCC)nc2cc(C(=O)N3CCC(C(N)=O)CC3)ccc2c1=O,-17.2%,
O=C(CCCN1C(=O)c2ccccc2C1=O)Oc1ccc(Cl)cc1,-8%,
CC1CCCN(C(C(=O)Nc2ccc(C(C)C)cc2)c2ccc3c(c2)OCO3)C1 (stereo not given),,18.4 µM (active)
CCCCCN1CC(O)=C(c2nc(-c3ccc(Cl)cc3)cs2)C1=N,-0.478%,
COC(=O)[C@]12CCCCC=C1N(Cc1ccc3c(c1)OCO3)C(=O)[C@H](CC(=O)N1CCOCC1)C2,-9.62%,
O=c1c2cc(-c3ccccc3)sc2nc2n1N=C(c1cccs1)CS2,,23.1 µM (active)
COc1ccc(-c2ccc(=O)n(CC(=O)Nc3ccc(Br)cc3F)n2)cc1,-9.62%,
Cc1ccc(-n2nc3ccc(NC(=O)/C=C/c4ccco4)cc3n2)cc1C,,18.4 µM (active)
COc1cccc2c1cc1c(=O)n(CC(=O)N3CCN(c4cccc(Cl)c4)CC3)nc(C)n12,-0.785%,
Cc1ccc(-c2cc(C(=O)N/N=C/C=C/c3ccccc3)n[nH]2)o1,-12.2%,
COc1cccc(CNC(=O)CN2C(=O)CCc3cc(S(=O)(=O)N4CCOCC4)ccc32)c1,-0.508%,
O=C(NCCOc1ccccc1Cl)C(=O)Nc1ccccc1,,18.4 µM (active)
CCNC(=S)N1CCN(C(=O)c2ccco2)CC1,-11.5%,
CCOc1ccc(Cn2nnc(C(=O)Nc3ccc(OC)cc3OC)c2N)cc1,-1.55%,
Cc1cc(C)nc(Nc2n[nH]c(-c3ccccc3N)n2)n1,-26.2%,
CC(=O)Nc1ccc(S(=O)(=O)Nc2nc(-c3ccc(C(C)(C)C)cc3)cs2)cc1,-17.4%,
OC(CBr)CN1CCCCC1 (stereo not given),-22.3%,
CCOC(=O)CSc1nc2c(c(=O)n(Cc3ccccc3Cl)c(=O)n2C)n1C,-3.48%,
C=CCn1c(SCC(=O)/C(C#N)=C(\C)N)nc2sc(C)c(C)c2c1=O,-16.5%,
COc1ccc(-c2ccc(CN3C(CC(C)C)C(=O)N(Cc4cn(CC5CCCCC5)nn4)CCS3(=O)=O)cc2)cc1 (stereo not given),,9.2 µM (active)
C=CCOc1ccccc1/C=N/NC(=O)Cc1ccccc1,-6.16%,
Cc1nc2nc[nH]n2c(=O)c1C/C=C/c1ccccc1,-2.31%,
CC(C)(C)NS(=O)(=O)CC12CCC(CC1=O)C2(C)C (stereo not given),8.13%,
CCOC(=O)N1CCN(C(=O)C2CCN(c3ncnc4c3sc3cccc(F)c34)CC2)CC1,,5.8 µM (active)
Cc1ccc(S(=O)(=O)CCC(=O)OCC(=O)NCCc2ccc(S(N)(=O)=O)cc2)cc1,0.283%,
C/C(Nc1ccc2oc(=O)ccc2c1)=C1/C(=O)CC2[C@@H]1C2(C)C (stereo not given in full),-12.6% [at 9.04 µM],
Oc1cccc(CCc2ccccn2)c1,-0.0969%,
